The source of these data is the supplement of paper PMC9492666.

The structures appear in SMILES notation. Structures can show the parent of a compound that is named as a salt.
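Further: viability read out with the CCK-8 kit in 96-well plates, screening a set of 303 compounds acting on lipid metabolism targets.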

This assay concerns HCC1937. Kind of assay: relative cell viability, compound alone, vs DMSO (fraction of DMSO control); higher = less growth inhibition. The settings on record: 72 h.
`CCCc1c(-c2ccccc2)[nH]n(-c2ccccn2)c1=O` [APX-115 free base] returned a relative cell viability of 0.838.
`COc1c(/C=C/C(=O)c2ccc(O)cc2)ccc(O)c1CC=C(C)C` registered a relative cell viability of 1.06.
For the compound `CN(C)CCOC(=O)COc1ccc(Cl)cc1` [Meclofenoxate hydrochloride], the relative cell viability turned out to be 0.782.
In the case of `CN(CCOc1ccc(CC2SC(=O)NC2=O)cc1)c1ccccn1` (stereo not given) [Rosiglitazone] it was 1.43; in that of `Fc1ccc(-c2c3cccc(C(F)(F)F)c3nn2Cc2ccc(F)cc2Cl)cc1`, 1.11.
Regarding `CC(C)(C)N1C(=O)C(Nc2ccc(N3CCCCC3)cc2)=C(c2ccccc2)S1(=O)=O`, the relative cell viability stood at 1.15.
As to `C/C=C(\CC[C@@H](C)[C@H]1CC[C@H]2[C@@H]3CC=C4C[C@@H](O)CC[C@]4(C)[C@H]3CC[C@]12C)C(C)C` [Fucosterol], the relative cell viability stood at 1.
In turn, `Cc1cc(=O)oc2c(O)c(O)ccc12` [7,8-Dihydroxy-4-methylcoumarin] showed a relative cell viability of 0.911.
With `C[C@H](CCC(=O)O)[C@H]1CC[C@H]2[C@@H]3C[C@H](O)[C@@H]4C[C@H](O)CC[C@]4(C)[C@H]3CC[C@]12C` [Hyodeoxycholic acid], the relative cell viability amounted to 0.929.
As for `CC1CC(OC(=O)C(O)c2ccccc2)CC(C)(C)C1` (stereo not given) [Cyclandelate], the relative cell viability was found to be 1.21.
As for `Cc1nc2c([nH]1)c(=O)n(C)c(=O)n2Cc1ccco1` [Furafylline], the relative cell viability stood at 0.721.
Compound `CC(C)=CCC(O)C1=CC(=O)c2c(O)ccc(O)c2C1=O` (single isomer, unassigned; (+)) [(+)-Shikonin] returned a relative cell viability of 0.2.
In the case of `O=C(O)C(=O)Nc1sc2c(c1C(=O)O)CCNC2`, the relative cell viability worked out at 1.01.
Compound `O=C(Nc1ccncc1)c1cc([N+](=O)[O-])ccc1Cl` yielded a relative cell viability of 0.81.
With `O=C(NC1CCN(CCCCC2(C(=O)NCC(F)(F)F)c3ccccc3-c3ccccc32)CC1)c1ccccc1-c1ccc(C(F)(F)F)cc1` [Lomitapide], the relative cell viability was determined as 0.293.
The compound `O=C(Nc1cccnc1)N1CCC(Cc2cccc(Oc3ccc(C(F)(F)F)cn3)c2)CC1` showed a relative cell viability of 1.14.
`O=C1/C(=C/c2cccs2)CC/C1=C\c1cccs1` registered a relative cell viability of 0.766.
In the case of `COc1ccc([C@@H]2OC[C@H]3[C@@H]2CO[C@@H]3c2ccc(O[C@@H]3O[C@H](CO)[C@@H](O)[C@H](O)[C@H]3O)c(OC)c2)cc1OC` [Forsythin] it was 1.22; in that of `C=CC[S+]([O-])C[C@H](N)C(=O)O` (stereo not given in full) [Alliin], 1.
`CN(C)c1cccc(-c2c3c(=O)n(-c4ccccc4Cl)[nH]c3cc(=O)n2C)c1` yielded a relative cell viability of 0.903.
For `Oc1ccc2c(c1)OCO2` [Sesamol], the relative cell viability is 0.804.
`CCC(CC)CC1(C(=O)Nc2ccccc2SC(=O)C(C)C)CCCCC1` [Dalcetrapib] showed a relative cell viability of 1.35.
`O=S(=O)(O)c1ccc2cc(N=Nc3cc(S(=O)(=O)O)c4cccnc4c3O)ccc2c1` showed a relative cell viability of 0.987.
As to `COc1ccc(-c2coc3cc(OC)ccc3c2=O)cc1` [4',7-Dimethoxyisoflavone], the relative cell viability was found to be 0.486.
Turning to `CCNC1(C(N)=O)CCN(c2ncnc3c2nc(-c2ccccc2Cl)n3-c2ccc(Cl)cc2)CC1` [Otenabant], the relative cell viability turned out to be 0.906.
The compound `CC(c1cc2ccccc2s1)N(O)C(N)=O` (stereo not given) [Zileuton] yielded a relative cell viability of 1.21.
Compound `O=C(NCCS(=O)(=O)c1ccc(C(F)(F)F)cn1)c1ccc(Cl)cc1` gave a relative cell viability of 0.749.
The compound `CCN(CC)c1ccc(C=NNC(=O)c2ccncc2)c(O)c1` had a relative cell viability of 0.4.
In the case of `CC(C)c1cc(C(C)C)c(CC(=O)NS(=O)(=O)Oc2c(C(C)C)cccc2C(C)C)c(C(C)C)c1` [Avasimibe] it was 0.707; in that of `COc1cc(N2CCN(C)CC2)ccc1Nc1ncc2c(n1)N(C)c1ccccc1C(=O)N2`, 0.666.
`CC(C)=CCC[C@](C)(O[C@@H]1O[C@H](CO)[C@@H](O)[C@H](O)[C@H]1O)[C@H]1CC[C@]2(C)[C@@H]1[C@H](O)C[C@@H]1[C@@]3(C)CC[C@H](O[C@@H]4O[C@H](CO)[C@@H](O)[C@H](O)[C@H]4O[C@@H]4O[C@H](CO)[C@@H](O)[C@H](O)[C@H]4O)C(C)(C)[C@@H]3CC[C@]12C` [Ginsenoside Rd] yielded a relative cell viability of 0.834.
`CCCCCCCCCCC[C@@H](C[C@@H]1OC(=O)[C@H]1CCCCCC)OC(=O)[C@H](CC(C)C)NC=O` [Orlistat] came in with a relative cell viability of 0.977.
`O=C(CCCCc1ccc2c(c1)OCO2)N1CCCCC1` yielded a relative cell viability of 0.608.
For `COc1ccc(N(C(=O)Nc2c(C)cccc2C)c2cc(Nc3ccc(N4CCN(C)CC4)cc3)ncn2)c(OC)c1`, the relative cell viability turned out to be 0.915.
`CCCc1cc(-c2nc(-c3ccc(NS(C)(=O)=O)cc3)cs2)ccn1` gave a relative cell viability of 0.669.
